Source: PubChem BioAssay
Tau FP inhib: tau fibrillization inhibition (FP) | 280,000 tested, 0.39% active | K18 P301L tau heparin fibrillization, Alexa594 FP, 6 h | P10636 | Potency, µM (titrated, usually from 57.7 µM), for the others: top-dose activity, negative = inhibition, usual class: inhibitors; further: on the % scale 0 is the no-effect control and ±100 the full control effect; nearly all actives have a fitted effect of over 55% in size
Target sequence (P10636 561-689 P618L limits assumed): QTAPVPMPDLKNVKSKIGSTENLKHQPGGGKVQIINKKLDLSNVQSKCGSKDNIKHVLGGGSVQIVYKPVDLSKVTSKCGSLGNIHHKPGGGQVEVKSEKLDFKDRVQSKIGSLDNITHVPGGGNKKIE
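Heparin (20 uM) drove fibril formation of recombinant tau K18 P301L, 15 uM unlabeled with 0.24 uM Alexa 594 label, for 6 hr at 37 C in 100 mM sodium acetate pH 7. Fluorescence polarization (555/632 nm) read 1 hr after 30 uM ThT.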
HttQ103 aggreg: inhibitors of mutant huntingtin aggregate formation in PC12 cells | Potency, µM (titrated, usually from 46.1 µM), for inactives: top-dose activity change, negative = inhibition, most hits filed as inhibitors | 220,000 tested, 1.1% active | PC12 HttQ103-GFP aggregates, Acumen cytometry, 40 h; further: on the % scale 0 is the no-effect control and ±100 the full control effect; nearly all actives have a fitted effect of over 60% in size
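Compounds (qHTS titration) were added to PC12 cells expressing an ecdysone-driven HTT exon 1 Q103–GFP fusion after induction with 100 nM tebufenozide. Aggregate formation was measured as GFP objects in cell lysates.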
HTT cytoprotect: cytoprotection in Huntington HTT-Q103 PC12 cell model. 230,000 tested, 0.14% active. Potency, µM (top dose mostly 56.4 µM), without a hit: cytoprotection (ATP increase), hits mostly activators. PC12 HTT-Q103 induced, cytoprotection, ATP luminescence, 40 h; further: % of control where 0% means no effect; nearly all actives have a fitted effect of over 45% in size
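Compounds added alongside 100 nM tebufenozide, which induces toxic Q103 huntingtin exon 1-GFP in stable PC12 cells; surviving cells quantified by luminescent ATP measurement. Medium: phenol red-free DMEM, 5% equine and 5% calf serum.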
Tau fluor cs: counter-screen for tau fibril formation inhibitors; AID 1463; Potency, µM (top dose mostly 57.7 µM), for the others: at the top dose activity change, negative = decrease; 280,000 tested, 0.93% active; tau K18 P301L Alexa594 fluorescence, heparin fibrillization; further: on the % scale 0 is the no-effect control and ±100 the full control effect; nearly all actives have a fitted effect of over 55% in size
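Human tau K18 P301L (15 uM unlabeled, 0.24 uM Alexa 594-labeled) in 100 mM sodium acetate pH 7 with 20 uM heparin, 6 hr at 37 C. ThT 30 uM added, 1 hr ambient; Alexa 594 FP and total fluorescence read at 555/632 nm.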
Tau ThT inhib: blocks human tau fibril formation measured by thioflavin T | P10636 | recombinant tau K18 P301L, heparin-induced fibrillization, ThT fluorescence | Potency, µM (titrated, usually from 57.4 µM), for inactives: at the highest dose activity, negative = inhibition, most hits filed as inhibitors | 270,000 tested, 2.1% active; further: on the % scale 0 is the no-effect control and ±100 the full control effect; nearly all actives have a fitted effect of over 55% in size
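ThT emission at 510 nm, taken 1 hr after adding 30 uM dye, quantifies aggregates formed when 20 uM heparin acts on human tau K18 P301L for 6 hr at 37 C.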
Starred values were filed as active, the others as inactive; ? = inconclusive; nt = not tested or not shown; [ ] = remark or other dose. Compounds with a hit are over-represented: about 3.7% of the library has one in this group of screens. The call rests on the fitted dose curve; in most records, active means well fitted curve in the direction sought with a large enough effect; inconclusive means small, poorly fitted or top-dose-only effect, or another doubt; inactive means no such curve, though single readings can be large; an effect the other way counts as inactive or inconclusive. Potency means the concentration at half of the fitted maximal effect.

SMILES	Tau FP inhib	HttQ103 aggreg	HTT cytoprotect	Tau fluor cs	Tau ThT inhib
C[C@@H](NC(=O)C1(N)CCCC1)C(=O)O	nt	nt	17.3%[10 µM]	nt	nt
N#C[C@@H](N=Nc1ccccc1C(=O)O)C(N)=O	nt	nt	-21.5%[10 µM]	nt	nt
N#Cc1ccc(N/N=C/c2cn(-c3ccccc3)nc2-c2ccccc2)c([N+](=O)[O-])c1	0.6%	18.8%	15.3%[10 µM]	-0.4%	7.7%
Cc1ccc(SC2=C(Sc3ccc(C)cc3)C(=O)c3ccccc3C2=O)cc1	14.1µM*	-11.9%[9.22 µM]	-1.1%[10 µM]	2.51µM*[quencher]	3.16µM*
N=C1S/C(=C\c2ccco2)C(=O)N1c1ccc2c(c1)OCO2	-2.0%	17.5%	-21.3%	?	15.8µM*
Cc1cc(SCn2nnc3ccccc3c2=O)nc2ccccc12	-2.6%	19.5%	-3.2%[10 µM]	-11.5%	4.4%
O=c1[nH]c(=O)n([C@H]2C[C@H](O)[C@H](CO)O2)cc1/C=C\Br	nt	nt	-6.9%[1.9 µM]	nt	nt
CCOC(=O)/C(=N/Nc1ccccc1)c1csc(Nc2ccccc2)n1	?	1.1%	-20.0%	7.08µM*[quencher]	?
CCCC(=O)N1CCN(c2ccc(NC(=O)c3ccc(Br)o3)cc2)CC1	13.0%	7.6%	10.2%	-13.5%	?
N#Cc1c(Nc2ccccc2)s[nH]c1=O	15.8µM*	-16.6%[9.22 µM]	-30.6%[10 µM]	?	nt
COc1ccc(N2CCn3c2nc2c3c(=O)n(CCCc3ccccc3)c(=O)n2C)c(OC)c1	12.8%	11.2µM*	-66.5%[0.074 µM]	-24.2%	?
CCOC(=O)c1c(NC(=O)c2ccccc2Cl)sc2c1CCc1ccccc1-2	-12.7%	-13.8%	nt	-28.6%	?
CO[C@H]1COC(=O)C/C=C\[C@H](C)[C@@H](OC)COC(=O)[C@@H](C)COC(=O)C/C=C\[C@@H]1C	1.1%[11.6 µM]	nt	-1.0%[10 µM]	-2.3%[11.6 µM]	-7.3%[11.5 µM]
CCCN1C(=O)/C(=C\c2nc3ccccc3c(=O)[nH]2)c2ccccc21	1.4%	-19.3%[9.22 µM]	-6.2%[10 µM]	-19.6%	22.4µM*
CC(C)(C)N1C(=O)[C@H]2[C@H]3[C@H](O)[C@H](O)C/C(=N/OC[C@@H](O)COCc4ccco4)[C@@H]3CC[C@@H]2C1=O	2.9%[11.6 µM]	nt	?	0.0%[11.6 µM]	-1.6%[11.5 µM]
Cc1ccc(C)c(N(CC(=O)NC2CCCC2)C(=O)c2cc3cc4cccc(C)c4nc3s2)c1	-6.2%	-10.9%	35.2%	-6.2%	-8.7%
Cc1cc(C(=O)Nn2c(-c3ccc(Br)cc3)nc3ccccc3c2=O)ccc1[N+](=O)[O-]	5.6%	35.5µM*	8.2%[10 µM]	?	-7.7%
CCCCC(CC)Cn1c(O)c(/C=C2\C=NN=C2c2ccccc2)sc1=S (stereo unspecified)	17.8µM*	-11.8%	2.8%[10 µM]	-0.3%	1.0%
O=C(Cn1nnc(-c2ccccc2)n1)N/N=C/c1cccc([N+](=O)[O-])c1O	10.7%	?	nt	-2.2%	10µM*
O=C(/C=C/c1cccc(O)c1)c1cccnc1	13.4%	-9.1%	-24.8%	5.4%	-15.5%
CCCc1n[nH]c2c1/C(=N/O)CC(c1ccccc1)C2 (stereo unspecified)	-5.6%	-20.8%	-10.5%[10 µM]	-6.1%	-9.2%
CCCn1c(O)c(/C=C2\C=NN=C2c2ccccc2)sc1=S	17.8µM*	-15.7%	-12.1%	?	-12.8%
O=C1CSC(=S)N1N1C(=O)c2cccc([N+](=O)[O-])c2C1=O	?	-6.5%	-17.8%	-25.0%	12.6µM*
N=c1n(Cc2ccc(Cl)cc2)c2ccccc2n1CC(O)COc1ccccc1 (stereo unspecified)	-10.8%	14.1µM*	0.4%[10 µM]	0.5%	-17.3%
Cn1nc(C(F)(F)F)c(/C=N/OC(=O)c2ccccc2)c1Cl	-4.8%	-3.0%	32.2%	-0.3%	-0.4%
SMILES	Tau FP inhib	HttQ103 aggreg	HTT cytoprotect	Tau fluor cs	Tau ThT inhib
CCn1c2ccccc2c2cc(NC(=O)Cc3ccc(S(=O)(=O)N4CCOCC4)s3)ccc21	12.8%	-2.0%	-19.7%	7.94µM*[quencher]	?
CC(=O)c1cccc(NC(=O)Nc2c(C)n(C)n(-c3ccccc3)c2=O)c1	-0.2%	nt	nt	-11.3%	-7.6%
Cc1cccc(C)c1NC(=O)CN(C)S(=O)(=O)c1ccc2[nH]c3c(c2c1)CCCC3	16.9%	nt	nt	?	1.9%
CN(C)/N=C/C=C1\CCC/C(=C/c2cccs2)C1=O	0.4%	-13.2%[9.22 µM]	2.5%[10 µM]	-10.3%	0.631µM*
Cc1ccccc1C(=O)Nc1cccc(C(=O)N/N=C/c2cc(Cl)cc([N+](=O)[O-])c2O)c1	6.9%	2.82µM*	-8.2%	?	3.98µM*
CCCCCCCCCCCCCCC/C=C\[C@H](O)[C@@H](NC(=O)CCCCCCCCCCCCC)OC (tested in a mixture with another compound)	nt	nt	-7.6%[1.9 µM]	nt	nt
N#C/C(=C\c1ccc2c(c1)OCO2)C(N)=S	0.8%	4.5%[9.22 µM]	7.0%[10 µM]	-14.7%	-16.7%
Cc1cccc(CCn2c(=O)c3ccccc3n(Cc3ccccc3C)c2=O)c1	-10.0%	nt	nt	-19.3%	-12.2%
